What all share (assay): DAPPL (digital affinity profiling via proximity ligation, sequencing); 10 mM Tris-HCl pH 7.5, 50 mM NaCl, 1 mM DTT, 4% glycerol, room temperature, 30 min; GST-TFs on glutathione beads, 16-mer random dsDNA library, 0.1% formaldehyde crosslink after washing; high values mean tight binding
What all share (conditions): protein: recombinant; tags: N-terminal GST; dsDNA, one strand shown

The target in one experiment is ELF4 (Homo sapiens, UniProt Q99607 1-663). An outline of the steps: (§1)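 Human transcription factors fused to GST were expressed in yeast, captured on glutathione beads, given DNA barcodes and pooled with a GST-only negative control. Pools were incubated with 200 nmole of a 16-mer random double-stranded DNA library in Tris/NaCl/DTT/glycerol buffer at room temperature for 30 min. They were then washed, crosslinked with 0.1% formaldehyde, proximity-ligated (BsaI/T4 ligase, 1 h, 37 °C), PCR-amplified and sequenced on an Illumina NextSeq500. Binding signal is each 6-mer's read frequency for a factor divided by its frequency for the GST control.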
Chain of ELF4 (Q99607 whole entry, the tested form may be a part): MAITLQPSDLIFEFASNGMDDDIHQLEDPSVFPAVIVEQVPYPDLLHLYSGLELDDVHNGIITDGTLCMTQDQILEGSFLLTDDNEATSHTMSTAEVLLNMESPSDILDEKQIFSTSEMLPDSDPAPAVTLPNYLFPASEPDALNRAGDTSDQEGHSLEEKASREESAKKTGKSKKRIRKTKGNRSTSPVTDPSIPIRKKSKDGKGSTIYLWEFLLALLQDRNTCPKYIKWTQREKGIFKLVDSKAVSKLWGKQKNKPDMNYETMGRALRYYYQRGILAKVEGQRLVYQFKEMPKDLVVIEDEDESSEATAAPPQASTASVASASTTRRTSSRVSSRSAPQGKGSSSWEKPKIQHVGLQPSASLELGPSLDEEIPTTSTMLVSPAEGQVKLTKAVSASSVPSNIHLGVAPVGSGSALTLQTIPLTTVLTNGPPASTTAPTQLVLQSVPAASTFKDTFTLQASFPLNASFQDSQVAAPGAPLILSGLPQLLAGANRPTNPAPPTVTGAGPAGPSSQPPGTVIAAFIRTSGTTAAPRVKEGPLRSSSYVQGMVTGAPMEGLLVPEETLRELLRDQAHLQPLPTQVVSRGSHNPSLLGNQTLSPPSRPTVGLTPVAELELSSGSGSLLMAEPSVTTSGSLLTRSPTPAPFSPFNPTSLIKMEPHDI

The target in another experiment is T1, ELK4 (Homo sapiens, UniProt P28324-2 1-405).
T1 sequence: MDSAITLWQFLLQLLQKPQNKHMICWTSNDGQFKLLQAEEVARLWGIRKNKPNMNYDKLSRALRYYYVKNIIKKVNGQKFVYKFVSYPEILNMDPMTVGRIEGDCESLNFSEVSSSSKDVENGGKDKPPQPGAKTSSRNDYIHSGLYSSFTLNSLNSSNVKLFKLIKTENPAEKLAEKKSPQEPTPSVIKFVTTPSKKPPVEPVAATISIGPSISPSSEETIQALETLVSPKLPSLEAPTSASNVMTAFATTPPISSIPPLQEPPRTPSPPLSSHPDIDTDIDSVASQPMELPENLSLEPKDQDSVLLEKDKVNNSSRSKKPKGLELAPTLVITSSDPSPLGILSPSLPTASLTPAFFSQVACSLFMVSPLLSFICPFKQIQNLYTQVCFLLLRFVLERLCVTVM
An outline of the steps: as §1

A further experiment has as its target T2, ETV2 (Homo sapiens, UniProt O00321 1-342).
T2 sequence: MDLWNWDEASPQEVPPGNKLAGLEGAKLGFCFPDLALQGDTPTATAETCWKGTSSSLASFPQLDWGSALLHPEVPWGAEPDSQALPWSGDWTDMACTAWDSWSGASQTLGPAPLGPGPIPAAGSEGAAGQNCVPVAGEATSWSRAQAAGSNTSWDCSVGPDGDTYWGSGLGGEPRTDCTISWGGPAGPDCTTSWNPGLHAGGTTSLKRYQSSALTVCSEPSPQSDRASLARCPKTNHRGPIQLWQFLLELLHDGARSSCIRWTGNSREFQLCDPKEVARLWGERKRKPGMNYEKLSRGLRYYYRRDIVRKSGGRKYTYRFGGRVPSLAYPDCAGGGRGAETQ
An outline of the steps:
as §1

A further experiment addresses T3, ELF3 (Homo sapiens, UniProt P78545 1-371).
T3 sequence: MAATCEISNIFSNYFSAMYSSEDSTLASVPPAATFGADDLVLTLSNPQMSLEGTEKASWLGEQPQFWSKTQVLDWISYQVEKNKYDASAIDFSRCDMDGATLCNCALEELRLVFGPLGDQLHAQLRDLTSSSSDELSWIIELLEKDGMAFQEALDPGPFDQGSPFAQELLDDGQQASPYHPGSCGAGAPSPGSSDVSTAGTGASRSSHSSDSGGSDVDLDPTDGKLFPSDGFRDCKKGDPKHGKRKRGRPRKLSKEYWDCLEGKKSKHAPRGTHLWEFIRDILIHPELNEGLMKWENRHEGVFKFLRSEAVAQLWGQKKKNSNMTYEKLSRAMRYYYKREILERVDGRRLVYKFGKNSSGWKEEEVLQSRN
Put shortly:
as §1

A further experiment deals with ETV1 (Homo sapiens, UniProt P50549 1-477). An outline of the steps: as §1
Chain of ETV1 (P50549 whole entry): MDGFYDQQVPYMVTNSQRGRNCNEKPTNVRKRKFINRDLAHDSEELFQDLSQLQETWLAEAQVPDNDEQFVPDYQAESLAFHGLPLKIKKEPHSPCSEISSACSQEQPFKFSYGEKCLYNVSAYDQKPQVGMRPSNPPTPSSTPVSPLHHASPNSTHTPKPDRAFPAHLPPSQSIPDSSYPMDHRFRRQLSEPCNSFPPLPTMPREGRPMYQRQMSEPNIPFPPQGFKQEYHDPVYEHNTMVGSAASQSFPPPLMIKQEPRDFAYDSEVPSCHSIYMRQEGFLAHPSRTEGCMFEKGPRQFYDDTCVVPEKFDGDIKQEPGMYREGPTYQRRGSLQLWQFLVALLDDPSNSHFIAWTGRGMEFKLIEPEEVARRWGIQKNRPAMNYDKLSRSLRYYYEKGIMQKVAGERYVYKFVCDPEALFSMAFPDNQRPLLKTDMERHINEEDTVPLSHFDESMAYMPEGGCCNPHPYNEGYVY
The next experiment concerns the target T4, ERF (Homo sapiens, UniProt P50548 1-548).
T4 sequence: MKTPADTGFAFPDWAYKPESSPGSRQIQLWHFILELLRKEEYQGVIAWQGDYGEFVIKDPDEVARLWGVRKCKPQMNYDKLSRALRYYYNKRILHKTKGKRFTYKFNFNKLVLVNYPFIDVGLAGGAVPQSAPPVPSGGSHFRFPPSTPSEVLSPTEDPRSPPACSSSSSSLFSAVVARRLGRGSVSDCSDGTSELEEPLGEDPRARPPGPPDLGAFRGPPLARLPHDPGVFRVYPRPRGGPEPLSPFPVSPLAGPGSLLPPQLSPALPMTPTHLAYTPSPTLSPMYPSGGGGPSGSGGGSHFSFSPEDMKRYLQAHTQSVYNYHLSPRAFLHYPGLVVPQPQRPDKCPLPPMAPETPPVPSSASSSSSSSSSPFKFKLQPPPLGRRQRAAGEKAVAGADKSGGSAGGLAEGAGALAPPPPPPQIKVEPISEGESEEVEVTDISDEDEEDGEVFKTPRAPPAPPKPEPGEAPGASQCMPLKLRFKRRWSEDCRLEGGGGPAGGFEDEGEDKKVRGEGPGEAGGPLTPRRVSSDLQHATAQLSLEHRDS
Put shortly:
as §1

For another experiment, the target named is T5, ETV3L (Homo sapiens, UniProt Q6ZN32 1-361).
T5 sequence: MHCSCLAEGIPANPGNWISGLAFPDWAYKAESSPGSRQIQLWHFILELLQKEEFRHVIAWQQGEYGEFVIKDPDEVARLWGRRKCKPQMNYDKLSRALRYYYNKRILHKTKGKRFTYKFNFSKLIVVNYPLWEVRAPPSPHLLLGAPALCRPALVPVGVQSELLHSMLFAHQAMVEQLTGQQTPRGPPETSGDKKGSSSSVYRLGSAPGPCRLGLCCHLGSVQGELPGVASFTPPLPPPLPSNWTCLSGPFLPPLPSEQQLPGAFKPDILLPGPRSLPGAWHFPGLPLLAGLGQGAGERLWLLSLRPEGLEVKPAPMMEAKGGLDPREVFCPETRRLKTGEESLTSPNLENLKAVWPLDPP
An outline of the steps:
as §1

A further experiment addresses T6, ETV7 (Homo sapiens, UniProt Q9Y603 1-341).
T6 sequence: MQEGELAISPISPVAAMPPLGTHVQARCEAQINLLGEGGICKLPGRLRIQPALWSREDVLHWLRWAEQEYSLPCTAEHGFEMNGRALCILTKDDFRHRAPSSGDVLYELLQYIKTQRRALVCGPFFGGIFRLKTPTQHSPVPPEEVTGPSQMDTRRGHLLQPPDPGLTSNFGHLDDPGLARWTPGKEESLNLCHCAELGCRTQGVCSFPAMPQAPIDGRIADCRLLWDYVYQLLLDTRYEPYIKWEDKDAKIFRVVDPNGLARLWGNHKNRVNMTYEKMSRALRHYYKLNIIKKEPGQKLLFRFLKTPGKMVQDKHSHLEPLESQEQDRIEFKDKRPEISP
An outline of the steps:
as §1

The target in another experiment is T7, ETV3 (Homo sapiens, UniProt P41162-2 1-143).
T7 sequence: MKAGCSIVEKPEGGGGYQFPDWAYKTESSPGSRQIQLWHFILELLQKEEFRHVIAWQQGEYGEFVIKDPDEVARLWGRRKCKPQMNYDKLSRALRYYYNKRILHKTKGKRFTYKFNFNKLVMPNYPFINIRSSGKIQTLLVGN
Put shortly:
as §1

The next experiment has as its target ETV6 (Homo sapiens, UniProt P41212 1-452). Put shortly: as §1

Chain of ETV6 (P41212 whole entry): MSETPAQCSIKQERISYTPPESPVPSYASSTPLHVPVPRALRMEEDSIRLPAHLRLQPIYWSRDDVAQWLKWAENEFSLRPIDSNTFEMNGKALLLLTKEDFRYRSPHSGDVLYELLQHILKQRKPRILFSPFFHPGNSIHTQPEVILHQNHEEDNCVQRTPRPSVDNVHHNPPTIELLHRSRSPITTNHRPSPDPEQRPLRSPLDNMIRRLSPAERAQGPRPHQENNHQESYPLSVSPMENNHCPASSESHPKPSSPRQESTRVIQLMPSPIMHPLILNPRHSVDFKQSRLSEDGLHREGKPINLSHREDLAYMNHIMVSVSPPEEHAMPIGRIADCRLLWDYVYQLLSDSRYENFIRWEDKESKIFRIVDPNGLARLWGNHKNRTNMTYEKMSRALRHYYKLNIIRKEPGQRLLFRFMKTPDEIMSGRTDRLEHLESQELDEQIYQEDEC

TACAGC: the binding signal in the experiment with ELF4 is 1.13 fold enrichment (6-mer frequency, TF over GST control); with ELK4, 1.02 fold enrichment (6-mer frequency, TF over GST control); in the experiment with ETV2, 1.12 fold enrichment (6-mer frequency, TF over GST control); with ELF3, 1.16 fold enrichment (6-mer frequency, TF over GST control); with ETV1, 1.03 fold enrichment (6-mer frequency, TF over GST control); in the experiment with ERF, 1.16 fold enrichment (6-mer frequency, TF over GST control). Besides, the binding signal is 1.08 fold enrichment (6-mer frequency, TF over GST control) with ETV3L; 1.09 fold enrichment (6-mer frequency, TF over GST control) with ETV7; 1.02 fold enrichment (6-mer frequency, TF over GST control) in the experiment with ETV3; 1.1 fold enrichment (6-mer frequency, TF over GST control) with ETV6.

The values are drawn from article PMC7862700, “An all-to-all approach to the identification of sequence-specific readers for epigenetic DNA modifications on cytosine”.
